Screening data as filed in PubChem BioAssay.
3T3 cytotox = Cytotoxic Profiling in NIH 3T3 Cell Line of Diverse Libraries Using Quantitative High-Throughput Screening; Potency, µM (highest dose often 96.7 µM), for inactives: at the highest dose activity change, negative = cytotoxicity, actives largely listed as inhibitors; 4.3% of 94,000 active; NIH 3T3 viability, CellTiter-Glo ATP luminescence, 48-72 h; further: potency means the concentration at half of the fitted maximal effect; on the % scale 0 is the no-effect control and ±100 the full control effect; nearly all actives have a fitted effect of over 55% in size
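ATP-dependent luminescence (CellTiter-Glo) served as the viability signal for NIH 3T3 cells treated with compound for 48 or 72 hr at 37 °C.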
SNCA viab count = GF-AFC viability counterscreen for inhibitors of alpha-synuclein gene (SNCA) expression; HEK-293-SNCA-luc viability, GF-AFC fluorescence, 24 h; Potency, µM (highest dose often 57.1 µM), for the others: at the top dose activity change, negative = cytotoxicity, usual class: cytotoxic; 0.12% of 150,000 active; AID 1671193, 2021;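 further: potency means the concentration at half of the fitted maximal effect; 0% = DMSO-treated cells and -100% = medium-only wells without cells; nearly all actives have a fitted effect of over 30% in size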
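HEK-293-SNCA-luc cells (1500/well) plated 24 h, then exposed 24 h to a dilution series; GF-AFC added 30 min at 37C, fluorescence 405/540 nm; normalised to medium-only and DMSO wells, Hill fit.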
SNCA expr inh = Primary qHTS assay for inhibitors of alpha-synuclein gene (SNCA) expression; HEK-293 SNCA-luciferase knock-in, luminescence, 24 h; Potency, µM (top dose mostly 57.2 µM), for the others: top-dose activity change, negative = inhibition, most hits filed as inhibitors; 0.17% of 140,000 active;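 further: potency means the concentration at half of the fitted maximal effect; plate controls were DMSO cells for no effect and cell-free wells for full effect; nearly all actives have a fitted effect of over 45% in size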
IP6K1 inh = Primary qHTS assay for small molecule inhibitors of Inositol hexaphosphate kinase 1 (IP6K1); IP6K1 kinase, ADP-Glo luminescence, 2 h; hits give low values; activity change, % (series mostly up to about 58 µM); 0.81% of 140,000 active; in the data active means activity change below about -25%; further: on the % scale 0 is the no-effect control and ±100 the full control effect
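ADP-Glo luminescence measures ADP made by human IP6K1 during a 2 h RT reaction with ATP/IP6 (mix at 1.3 mM/130 uM); top library doses 57.5 and 19.1 uM final.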
FLuc inh-1 = Firefly luciferase inhibition profiling of diverse chemical library using quantitative high-throughput screening; AID 1347043, 2019; 2.5% of 76,000 active; purified P. pyralis luciferase, luminescence, biochemical; Luciferin 4-monooxygenase (Photinus pyralis), P08659; Potency, µM (highest dose often 115 µM), most hits filed as inhibitors; further: potency means the concentration at half of the fitted maximal effect; on the % scale 0 is the no-effect control and ±100 the full control effect; nearly all actives have a fitted effect of over 65% in size
Target sequence (P08659 whole entry, looked up): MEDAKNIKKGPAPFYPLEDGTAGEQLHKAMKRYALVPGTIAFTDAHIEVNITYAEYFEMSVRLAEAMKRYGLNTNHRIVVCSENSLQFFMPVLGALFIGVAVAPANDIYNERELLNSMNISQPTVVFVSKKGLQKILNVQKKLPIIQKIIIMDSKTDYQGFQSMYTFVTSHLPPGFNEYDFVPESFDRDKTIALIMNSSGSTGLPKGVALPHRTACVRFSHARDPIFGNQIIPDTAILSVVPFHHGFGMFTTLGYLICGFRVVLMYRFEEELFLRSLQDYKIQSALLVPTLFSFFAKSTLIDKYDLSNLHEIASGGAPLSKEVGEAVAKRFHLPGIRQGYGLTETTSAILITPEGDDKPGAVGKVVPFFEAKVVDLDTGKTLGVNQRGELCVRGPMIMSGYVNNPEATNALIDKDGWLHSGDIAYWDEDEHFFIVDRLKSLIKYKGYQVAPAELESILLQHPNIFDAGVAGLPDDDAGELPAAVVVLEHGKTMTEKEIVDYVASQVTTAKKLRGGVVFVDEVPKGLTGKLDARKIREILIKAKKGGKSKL
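Luminescence read by CCD imaging after purified firefly luciferase (10nM final) was added to substrate buffer holding 10uM D-luciferin and 10uM ATP, pH 7.5, pre-dosed with compound.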
HEK293 tox = Cytotoxic Profiling in HEK 293 Cell Line of Diverse Libraries Using Quantitative High-Throughput Screening. 6.6% of 94,000 active. Potency, µM (highest dose often 115 µM), without a hit: at the highest dose activity change, negative = cytotoxicity, usual class: inhibitors. HEK 293 viability, ATP luminescence (CellTiter-Glo), 48-72 h; further: potency means the concentration at half of the fitted maximal effect; on the % scale 0 is the no-effect control and ±100 the full control effect; nearly all actives have a fitted effect of over 60% in size
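Luminescence from cellular ATP, measured with CellTiter-Glo, indicates HEK 293 viability. Cells plated at 250 cells/well are treated with compound for 48 or 72 hr at 37 degree Celsius before reagent addition.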
FLuc SDR -ATP = Firefly luciferase (FLuc-C-HiBiT) SDR gain of signal screen - without ATP. shares compounds with FLuc inh-1. Purified FLuc-C-HiBiT, Nano-Glo HiBiT luminescence, no ATP. Potency, µM (highest dose often 32.7 µM), inactives show at the top dose activation (signal gain), usual class: activators. 7.8% of 1,300 active. AID 1963318, 2024; further: potency means the concentration at half of the fitted maximal effect; nearly all actives have a fitted effect of over 55% in size
FLuc SDR ATP = Firefly luciferase (FLuc-C-HiBiT) SDR gain of signal screen - plus ATP. shares compounds with FLuc inh-1. purified FLuc-C-HiBiT + ATP, HiBiT complementation luminescence. Potency, µM (top dose mostly 32.7 µM), inactives show top-dose activation (gain of signal), hits mostly activators. 8.7% of 1,300 active. AID 1963319, 2024;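 further: signal reports ligand binding via conformational change of the enzyme rather than luciferase catalysis; potency means the concentration at half of the fitted maximal effect; % of control where 0% means no effect; nearly all actives have a fitted effect of over 55% in size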
FLuc inh-2 = Firefly luciferase (FLuc-C-HiBiT) enzymatic inhibition screen - Functional assay; purified FLuc-C-HiBiT enzyme, luciferin luminescence; shares compounds with FLuc inh-1; AID 1963320, 2024; 42% of 1,300 active; Potency, µM (top dose mostly 32.7 µM), inactives show at the top dose activity change, negative = inhibition, most hits filed as inhibitors; further: potency means the concentration at half of the fitted maximal effect; on the % scale 0 is the no-effect control and ±100 the full control effect; nearly all actives have a fitted effect of over 70% in size
IP6K1 conf = Confirmatory qHTS assay for small molecule inhibitors of Inositol hexaphosphate kinase 1 (IP6K1). Potency, µM (titrated, usually from 49 µM), inactives show top-dose activity change, negative = inhibition, actives largely listed as inhibitors. AID 1645852, 2021. recombinant IP6K1 kinase, ADP-Glo luminescence, 2 h. 13% of 1,200 active. shares compounds with IP6K1 inh; further: potency means the concentration at half of the fitted maximal effect; on the % scale 0 is the no-effect control and ±100 the full control effect; nearly all actives have a fitted effect of over 65% in size
* = called active by the depositor; i = inactive; ? = inconclusive; nt = not tested or not shown; [ ] = remark or other dose. A selection: hits, their analogues and other compounds. The true share with any hit is near 7.3%. Unless noted, the call rests on the fitted dose curve; in most records, active means well fitted curve in the direction sought with a large enough effect; inconclusive means small, poorly fitted or top-dose-only effect, or another doubt; inactive means no such curve, though single readings can be large; an effect the other way counts as inactive or inconclusive.

SMILES	3T3 cytotox	SNCA viab count	SNCA expr inh	IP6K1 inh	FLuc inh-1	HEK293 tox	IP6K1 conf	others
Cc1ccc([N+](=O)[O-])cc1S(=O)(=O)N1CCn2cccc2C1c1ccccc1F (centres undefined)	nt	-2%	22%	-26*	nt	nt	-20%
Cc1cccc(Nc2sc(C(=O)c3ccc(Cl)cc3)c(N)c2C(N)=O)c1	nt	-9%	0%	-39*	nt	nt	-10%
CCOC(=O)C(Cc1cccc(N2CCN(C(=O)c3c(Cl)cccc3Cl)CC2)c1)OC (centres undefined)	?	nt	nt	5	nt	?	nt
CN(C)c1ccc(C(=O)N2CCN3C(=O)c4cc(-c5ccc6c(c5)OCO6)ccc4NC(=O)[C@H]3C2)cc1	-20%	1%	?	15	i	?	nt
CC(=O)NC1(C)CCN(Cc2ccc(-c3ccc([S+](C)(=O)[O-])cc3)cc2)C1 (centres undefined)	-12%[138 µM]	-6%[87.6 µM]	42%[87.6 µM]	-2	i	?	nt
Cc1cccc(C)c1NC(=O)CN(C)S(=O)(=O)c1ccc2[nH]c3c(c2c1)CCCC3	nt	-3%	-16%	-26*	nt	nt	21%
CC(C)n1cnnc1CC1CCCNC1 (centres undefined)	-4%	5%	14%	18	i	0%	nt
CCOc1ccc(C(=O)Nc2cc(-c3nc4ccccc4s3)ccc2OC)cc1	nt	-2%	14%	1	nt	nt	nt	FLuc SDR -ATP=17%;FLuc SDR ATP=9%;FLuc inh-2=-5%
CN(C(=O)OC(C)(C)C)c1ccc(-c2nc3ccccc3s2)cc1	nt	nt	nt	nt	nt	nt	nt	FLuc SDR -ATP=1.4µM*;FLuc SDR ATP=0.35µM*;FLuc inh-2=0.099µM*
COc1cccc(CNC(=O)Nc2cccc(-c3ccc(N4CCOCC4)nn3)c2)c1	?	-3%	?	-39*	1.1µM*	?	?	FLuc SDR -ATP=?;FLuc SDR ATP=?;FLuc inh-2=2.8µM*
O=C(NCCNC(=O)c1ccc(-c2cccc(C(F)(F)F)c2)cc1)c1ccccc1	-6%	nt	nt	19	nt	-25%	nt
O=C(Cc1ccccc1)Nc1sc2c(c1C(=O)Nc1ccccc1Cl)CCCCC2	nt	3%	-23%	-2	nt	nt	nt
OC[C@H]1C[C@@H](NCc2cccc3c2OCO3)[C@H](O)[C@@H]1O	2%[174 µM]	1%[87.6 µM]	2%[87.6 µM]	-26*	i	-3%[230 µM]	?
COc1cc(OC)cc(C(=O)Nc2ccccc2-c2nc3ccccc3s2)c1	nt	8%	12%	9	nt	nt	nt	FLuc SDR -ATP=12%;FLuc SDR ATP=10%;FLuc inh-2=-4%
CC(C)(C)CC(=O)N[C@H]1C[C@H]2C(=O)Nc3cc(Cl)ccc3C(=O)N2C1	-20%[174 µM]	6%[87.6 µM]	-17%[87.6 µM]	-11	i	?	nt
Nc1cccc(-c2ccc(N3CCCCC3)nn2)c1	35µM*	-10%	1.8µM*	-27*	0.4µM*	35µM*	?	FLuc SDR -ATP=1.6µM*;FLuc SDR ATP=1.2µM*;FLuc inh-2=0.56µM*
CCC(C)NC(=O)CC1=CSC2=NC(C)=C(C(=O)Nc3ccccc3)C(c3cccc(C)c3)N12 (centres undefined)	-21%	1%	?	20	i	?	nt
C=Cc1cc(O)cc2nc(-c3ccc(O)c(F)c3)oc12	nt	-4%	nt	-28*	nt	nt	?
O=C(c1cccc(F)c1)N1CCC2(CCCCO2)CC1	-11%	-7%	-1%	8	i	?	nt
Cc1ccc(F)c(C(=O)N[C@H](Cc2ccccc2)C2CC(O)C2)c1Cl (some centres undefined)	-10%	6%	55%	-34*	i	-14%	-11%
Cc1ccc(C(=O)N2CCC(c3n[nH]c(=O)n3-c3ccc(C)cc3)CC2)cc1	?	0%	-16%	-4	i	9%	nt
COc1cccc(-n2cc(CN(C)c3ncncn3)cn2)c1	-27%	-2%	33%	-16	13µM*	-17%	nt	FLuc SDR -ATP=17%;FLuc SDR ATP=11%;FLuc inh-2=-16%
Cc1ccc(NS(=O)(=O)c2ccc3[nH]c4c(c3c2)CCCC4)cc1N(C)C	nt	-23%	?	-27*	nt	nt	-7%
OCCOCCN1CCN(C(c2ccccc2)c2ccc(Cl)cc2)CC1 (centres undefined)	nt	-24%[23.9 µM]	-32%[25.6 µM]	-31*	nt	nt	3.7µM*
CCc1ccc(CNC(=O)C2CCCN(S(=O)(=O)c3ccc4c(ccn4C)c3)C2)cc1 (centres undefined)	nt	4%	-23%	-26*	nt	nt	-4%
SMILES	3T3 cytotox	SNCA viab count	SNCA expr inh	IP6K1 inh	FLuc inh-1	HEK293 tox	IP6K1 conf	others
COc1ccc(-c2nc(C)nc3c2CN([S+](=O)([O-])c2cccc(C(F)(F)F)c2)CC3)cc1	-20%	3%	-13%	-5	nt	?	nt
O=C(Nc1ccc2oc(-c3ccccc3F)nc2c1)c1ccccc1Cl	nt	-15%	-4%	-49*	nt	nt	?	FLuc SDR -ATP=20%;FLuc SDR ATP=17%;FLuc inh-2=?
Cn1nnnc1Sc1ncnc2scc(-c3ccc(Cl)cc3)c12	nt	nt	nt	nt	nt	nt	1%
COc1cc(O)cc(/C=C/c2cccc(O)c2)c1	nt	-18%	nt	-45*	nt	nt	?
Fc1c(Cl)cccc1Nc1ncncc1-c1nc(-c2ccccc2)no1	-1%	2%	?	-11	i	i	nt
Cn1cnnc1-c1nn(C)c2c1CN(C(=O)CCC(=O)N1CC(=O)Nc3ccccc31)CC2	4%	7%	5%	-12	i	i	nt
FC(F)(F)c1ccc2nc([C@H]3CCN(C4CCOCC4)C3)[nH]c2c1	-16%[174 µM]	2%[87.6 µM]	93%[87.6 µM]	8	i	?	nt
COc1ccc(CN2CCNc3cc(-c4ccccc4)ncc3C2)cn1	?	-13%[87.6 µM]	?	-17	14µM*	?	nt	FLuc SDR -ATP=23%[49.3 µM];FLuc SDR ATP=14%[49.3 µM];FLuc inh-2=?
Cc1ccc(C(=O)N2CCC(Cc3nc(C(C)C)no3)CC2)cc1C	45µM*	-17%	?	-27*	i	?	-8%
